Records with an inconclusive call do not appear. Calls of active or inactive are those of the source. Unless noted, calls follow the shape of the dose curve; as a rule, active = well fitted curve in the direction sought with a large enough effect in the repeat runs; inconclusive = weak or mixed curves; inactive = flat fitted curve, though single readings scatter.
Legend:
[1] = qHTS assay to test for compound auto fluorescence at 535 nm (green) in HEK293 cells (AID 720680); details: green autofluorescence 485/535 nm; series mostly up to 91.3 µM
[2] = qHTS assay to test for compound auto fluorescence at 460 nm (blue) in HEK293 cell free culture (AID 720681); details: cell-free medium, autofluorescence 405/460 nm (blue); series mostly up to 91.3 µM
In short: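 Compounds were added to cell-free DMEM with 10% FBS and fluorescence read directly. The blue channel used 405 nm excitation and 460 nm emission, with triamterene as the reference fluorophore.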

[3] = qHTS assay to test for compound auto fluorescence at 535 nm (green) in HEK293 cell free culture (AID 720682); details: cell-free medium, green autofluorescence 485/535 nm, stronger effect = higher value; series mostly up to 91.3 µM
In short: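 Using fluorescein as calibrant, autofluorescence was quantified at 485/535 nm in cell-free DMEM containing 10% FBS after pintool addition of compound or vehicle.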

[4] = qHTS assay to test for compound auto fluorescence at 590 nm (red) in HEK293 cell free culture (AID 720683); details: cell-free medium autofluorescence, Ex540/Em590 red; series mostly up to 91.3 µM
In short: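 Cell-free wells of DMEM with 10% FBS received compound, and intrinsic fluorescence was read at excitation/emission 540/590 nm. Values expressed as equivalence to Rose Bengal sodium.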

[5] = qHTS assay to test for compound auto fluorescence at 590 nm (red) in HepG2 cell free culture (AID 720684); details: cell-free medium autofluorescence, red 540/590 nm; series mostly up to 91.3 µM
In short: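 Rose Bengal sodium served as the reference for red signal. Test compounds were dispensed into serum-containing MEM (10% FBS) without cells, and plates were read at 540/590 nm.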

[6] = qHTS assay to test for compound auto fluorescence at 460 nm (blue) in HepG2 cell free culture (AID 720685); details: Cell-free culture medium, blue autofluorescence 405/460 nm; series mostly up to 91.3 µM
In short: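 Cell-free plates of MEM plus 10% FBS received 23 nL compound or DMSO vehicle; blue-channel (405/460 nm) intensity scored against triamterene as reference fluorophore.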

[7] = qHTS assay to test for compound auto fluorescence at 535 nm (green) in HepG2 cell free culture (AID 720686); details: Cell-free medium, green autofluorescence 485/535 nm; series mostly up to 91.3 µM
[8] = qHTS assay to test for compound auto fluorescence at 460 nm (blue) in HepG2 cells (AID 720687); details: autofluorescence 405/460 nm, 1 h; series mostly up to 91.3 µM
In short: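 HepG2 cells in MEM with 10% FBS, attached overnight at 37 C, were exposed to compound or DMSO for 1 hr at 37 C, 5% CO2. Blue fluorescence was read at 405/460 nm, with triamterene as reference fluorophore.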

[9] = target: Glucocorticoid receptor (Homo sapiens) (UniProt P04150); test: qHTS assay to identify small molecule agonists of the glucocorticoid receptor (GR) signaling pathway (AID 720691; active = well fitted activation curve with a large enough effect in the signal ratio in the repeat runs, not every such curve was filed as active; the % refers to the signal ratio); details: GR-bla HeLa, beta-lactamase reporter ratio, 18 h; series mostly up to 62.4 µM
In short: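 Measures GR pathway activation through a GRE-beta-lactamase reporter stably integrated in HeLa cells, with 18 h compound treatment at 37 C and fluorescence detection using a FRET substrate.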

[10] = target: Glucocorticoid receptor (Homo sapiens) (UniProt P04150); test: qHTS assay to identify small molecule antagonists of the glucocorticoid receptor (GR) signaling pathway (AID 720692; active = well fitted inhibition curve with a large enough effect in the signal ratio in the repeat runs, not every such curve was filed as active; the % refers to the signal ratio); details: GR-bla HeLa, beta-lactamase FRET ratio, dexamethasone-stimulated, 18 h; series mostly up to 58.5 µM
In short: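 Tox21 10K library screened in concentration-response for blockade of dexamethasone (5 nM final)-induced GRE-bla reporter activity in HeLa cells; 18 h treatment, fluorescence read.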
% is scaled to controls: 0 for no effect and ±100 for the full control effect.

Sequence of Glucocorticoid receptor (Homo sapiens) (P04150 whole entry, looked up): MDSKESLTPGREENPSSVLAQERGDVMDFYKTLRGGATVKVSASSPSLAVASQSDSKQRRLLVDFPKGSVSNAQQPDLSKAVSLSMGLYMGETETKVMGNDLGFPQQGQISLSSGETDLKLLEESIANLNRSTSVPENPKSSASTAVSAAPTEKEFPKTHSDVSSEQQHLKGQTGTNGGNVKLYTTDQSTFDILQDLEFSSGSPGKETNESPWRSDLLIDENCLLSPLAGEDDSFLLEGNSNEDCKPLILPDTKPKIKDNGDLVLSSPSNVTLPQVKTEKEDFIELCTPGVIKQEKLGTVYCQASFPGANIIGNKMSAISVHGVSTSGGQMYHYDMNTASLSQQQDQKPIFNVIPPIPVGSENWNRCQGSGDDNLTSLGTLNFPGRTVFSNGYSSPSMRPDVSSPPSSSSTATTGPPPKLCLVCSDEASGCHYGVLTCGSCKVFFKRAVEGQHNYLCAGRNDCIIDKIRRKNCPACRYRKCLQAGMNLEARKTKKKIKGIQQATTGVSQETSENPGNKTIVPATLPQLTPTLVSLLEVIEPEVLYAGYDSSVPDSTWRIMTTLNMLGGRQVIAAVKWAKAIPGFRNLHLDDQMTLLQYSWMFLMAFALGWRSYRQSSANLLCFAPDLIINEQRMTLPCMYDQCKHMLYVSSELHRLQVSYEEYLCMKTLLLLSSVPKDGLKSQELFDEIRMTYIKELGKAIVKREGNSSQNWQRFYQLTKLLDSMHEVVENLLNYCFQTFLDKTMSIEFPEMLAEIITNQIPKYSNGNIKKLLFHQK

CCCCCCNC(=O)n1cc(F)c(=O)[nH]c1=O
inactive: outcome [1] | Potency [2] | outcome [3] | outcome [4] | outcome [5] | Potency [6] | outcome [7] | Potency [8] | Potency [9]

O=C(O)CCCCCCCCCCCBr
inactive: outcome [1] | Potency [2] | outcome [3] | outcome [4] | outcome [5] | Potency [6] | outcome [7] | Potency [8] | Potency [9] | Potency [10]

Cc1ccc(C(C)(C)O)cc1
inactive: outcome [1] | Potency [2] | outcome [3] | outcome [4] | outcome [5] | Potency [6] | outcome [7] | Potency [8] | Potency [9] | Potency [10]

CC(C)=CCC/C(C)=C/CC/C(C)=C/CCC(=O)OC/C=C(\C)CCC=C(C)C
inactive: outcome [1] | Potency [2] | outcome [3] | outcome [4] | outcome [5] | Potency [6] | outcome [7] | Potency [8] | Potency [9]

C/C=C(/C(=C/C)c1ccc(O)cc1)c1ccc(O)cc1
inactive: fluorescence, % of fluorescein [1] 0.128% [at 18.6 µM] | fluorescence, % of fluorescent control [2] 0.115% [at 18.6 µM] | activity change [3] -0.004% [at 18.6 µM] | fluorescence, % of fluorescent control [4] 0.121% [at 18.6 µM] | fluorescence, % of Rose Bengal [5] 0.0319% [at 18.6 µM] | fluorescence, % of fluorescent control [6] -0.0042% [at 18.6 µM] | fluorescence, % of fluorescein control [7] -0.0063% [at 18.6 µM] | fluorescence, % of fluorescent control [8] 0.0165% [at 18.6 µM] | Potency [9]

CC(C)(C)C(=O)C(=O)O
inactive: outcome [1] | Potency [2] | outcome [3] | outcome [4] | outcome [5] | Potency [6] | outcome [7] | Potency [8] | Potency [9] | Potency [10]

C[C@@]12CCC[C@H]1[C@@H]1CC[C@H]3C[C@@H](O)CC[C@]3(C)[C@H]1CC2
inactive: outcome [1] | Potency [2] | outcome [3] | outcome [4] | outcome [5] | Potency [6] | outcome [7] | Potency [8] | Potency [9]

Cc1cc(C)cc(N)c1
inactive: outcome [1] | Potency [2] | outcome [3] | outcome [4] | outcome [5] | Potency [6] | outcome [7] | Potency [8] | Potency [9]

NC(=O)c1ccncc1
inactive: outcome [1] | Potency [2] | outcome [3] | outcome [4] | outcome [5] | Potency [6] | outcome [7] | Potency [8] | Potency [9] | Potency [10]

CN1CCCC(CC2c3ccccc3Sc3ccccc32)C1 (configuration not stated)
inactive: fluorescence, % of fluorescein [1] 0.0892% [at 18.6 µM] | fluorescence, % of fluorescent control [2] -0.0216% [at 18.6 µM] | activity change [3] 0.123% [at 18.6 µM] | fluorescence, % of fluorescent control [4] 0.0507% [at 18.6 µM] | fluorescence, % of Rose Bengal [5] -0.0495% [at 18.6 µM] | fluorescence, % of fluorescent control [6] 0.14% [at 18.6 µM] | fluorescence, % of fluorescein control [7] -0.006% [at 18.6 µM] | fluorescence, % of fluorescent control [8] 0.049% [at 18.6 µM] | Potency [9]

C1COC1
inactive: outcome [1] | Potency [2] | outcome [3] | outcome [4] | outcome [5] | Potency [6] | outcome [7] | Potency [8] | Potency [9]

O=C1CCCCCCCCCCOCCCCO1
inactive: outcome [1] | Potency [2] | outcome [3] | outcome [4] | outcome [5] | Potency [6] | outcome [7] | Potency [8] | Potency [9] | Potency [10]

Nc1cccc2c1CN(C1CCC(=O)NC1=O)C2=O (configuration not stated)
inactive: outcome [1] | Potency [2] | outcome [3] | outcome [4] | outcome [5] | Potency [6] | outcome [7] | Potency [8] | Potency [9] | Potency [10]

CC(C)C=O
inactive: outcome [1] | Potency [2] | outcome [3] | outcome [4] | outcome [5] | Potency [6] | outcome [7] | Potency [8] | Potency [9] | Potency [10]

CC1(C)[C@@H](OC(=O)CCC(=O)O)CC[C@]2(C)[C@H]3C(=O)C=C4[C@@H]5C[C@@](C)(C(=O)O)CC[C@]5(C)CC[C@@]4(C)[C@]3(C)CC[C@@H]12
inactive: fluorescence, % of fluorescein [1] -0.0149% [at 18.6 µM] | fluorescence, % of fluorescent control [2] -0.141% [at 18.6 µM] | activity change [3] -0.0002% [at 18.6 µM] | fluorescence, % of fluorescent control [4] 0.073% [at 18.6 µM] | fluorescence, % of Rose Bengal [5] 0.105% [at 18.6 µM] | fluorescence, % of fluorescent control [6] 0.0251% [at 18.6 µM] | fluorescence, % of fluorescein control [7] 0.0091% [at 18.6 µM] | fluorescence, % of fluorescent control [8] -0.0128% [at 18.6 µM] | Potency [9] | Potency [10]

CC(=O)c1ccc([N+](=O)[O-])cc1
inactive: outcome [1] | Potency [2] | outcome [3] | outcome [4] | outcome [5] | Potency [6] | outcome [7] | Potency [8] | Potency [9]

NC1[C@H]2CN(c3nc4c(cc3F)c(=O)c(C(=O)O)cn4-c3ccc(F)cc3F)C[C@@H]12 (some centres not stated)
inactive: outcome [1] | Potency [2] | outcome [3] | outcome [4] | outcome [5] | Potency [6] | outcome [7] | Potency [8] | Potency [9] | Potency [10]

CCOC(C)=O
inactive: outcome [1] | Potency [2] | outcome [3] | outcome [4] | outcome [5] | Potency [6] | outcome [7] | Potency [8] | Potency [9] | Potency [10]

CCCCCCCCCI
inactive: outcome [1] | Potency [2] | outcome [3] | outcome [4] | outcome [5] | Potency [6] | outcome [7] | Potency [8] | Potency [9] | Potency [10]

COC(=O)CCS
inactive: outcome [1] | Potency [2] | outcome [3] | outcome [4] | outcome [5] | Potency [6] | outcome [7] | Potency [10]

Cc1cccc(O)c1N
inactive: outcome [1] | Potency [2] | outcome [3] | outcome [4] | outcome [5] | Potency [6] | outcome [7] | Potency [9]

CC/C=C1/OC(=O)c2ccccc21
inactive: outcome [1] | Potency [2] | outcome [3] | outcome [4] | outcome [5] | Potency [6] | outcome [7] | Potency [9] | Potency [10]

CC(=O)OCC[N+](C)(C)C
inactive: outcome [1] | Potency [2] | outcome [3] | outcome [4] | outcome [5] | Potency [6] | outcome [7] | Potency [9] | Potency [10]

CCCCCCCC/C=C\CCCCCCCCO
inactive: outcome [1] | Potency [2] | outcome [3] | outcome [4] | outcome [5] | Potency [6] | outcome [7] | Potency [8] | Potency [10]

CCCCC(CC)CN (configuration not stated)
inactive: outcome [1] | Potency [2] | outcome [3] | outcome [4] | outcome [5] | Potency [6] | outcome [7] | Potency [9]

CCCC(=O)C(=O)O
inactive: outcome [1] | Potency [2] | outcome [3] | outcome [4] | outcome [5] | Potency [6] | outcome [7] | Potency [8] | Potency [10]

COc1ccccc1N1CCN(CCCCNC(=O)c2ccc(-c3ccc(C(C)=O)cc3)cc2)CC1
inactive: outcome [1] | Potency [2] | outcome [3] | outcome [4] | outcome [5] | Potency [6] | outcome [7] | Potency [8] | Potency [9] | Potency [10]
